Screens deposited in PubChem BioAssay by The Scripps Research Institute Molecular Screening Center.
Most compounds without a hit are left out; they make up all but 2.4% or so of the library.
CHRM1 agonist: human M1 muscarinic receptor agonists, primary screen, Fluo-8 calcium fluorescence, CHO-K1 cells, HTS | AID 588814, 2011 | activation, % at 3 µM | Muscarinic acetylcholine receptor M1 (Homo sapiens), P11229 | CHO-K1 hM1, agonist mode; 0% DMSO, 100% acetylcholine EC100 | hit rate 0.33% among 360,000;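 active = activation above the run's mean compound activation plus 3 SD, cut at about 16% in these data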;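 also: peak over basal fluorescence ratio within a 140 s kinetic read after compound addition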
Target sequence (P11229 whole entry, looked up): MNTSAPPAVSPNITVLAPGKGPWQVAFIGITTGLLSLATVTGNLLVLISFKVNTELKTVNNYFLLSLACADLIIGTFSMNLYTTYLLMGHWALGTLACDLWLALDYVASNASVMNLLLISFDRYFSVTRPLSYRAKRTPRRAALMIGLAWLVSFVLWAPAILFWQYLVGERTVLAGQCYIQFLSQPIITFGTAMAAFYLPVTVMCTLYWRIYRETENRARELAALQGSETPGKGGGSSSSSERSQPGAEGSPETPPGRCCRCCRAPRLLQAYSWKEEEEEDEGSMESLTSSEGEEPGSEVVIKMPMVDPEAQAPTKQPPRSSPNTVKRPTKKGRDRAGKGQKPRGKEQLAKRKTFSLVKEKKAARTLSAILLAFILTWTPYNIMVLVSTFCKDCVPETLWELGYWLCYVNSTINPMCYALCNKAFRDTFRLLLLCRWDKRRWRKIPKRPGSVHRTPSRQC
CHRM1 antagonist: human M1 muscarinic receptor antagonists, primary screen, CHO-K1 cells, Fluo-8 calcium fluorescence, 1536-well; Muscarinic acetylcholine receptor M1 (Homo sapiens), P11229; CHO-K1 hM1, ACh EC80 antagonist; inhibition, % at 3 µM; hit rate 1.3% among 360,000;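 active = percent inhibition above its own plate's cutoff, namely the mean of that plate's compound wells plus 3 SD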;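 also: peak over basal fluorescence ratio during 140 s after agonist addition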
CHO-K1 Ca antag: counter-screen for M1 antagonists: effect in parental CHO-K1 cells | ATP-induced calcium, Fluo-8 fluorescence | inhibition, % at 3 µM | hit rate 0.6% among 360,000 | AID 602250;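 active = inhibition above a per-plate cutoff, the plate's mean sample inhibition plus 3 SD, cut at about 24% in these data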
CHO-K1 Ca PAM: nonselective calcium activators in parental CHO-K1 cells, primary screen, counter-screen for M1 PAM project, cell-based, Fluo-8 calcium fluorescence, full deck, 1536-well; activation, % at 3 µM; hit rate 0.02% among 360,000; ATP EC20; 0% at ATP EC20, 100% at ATP max;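 active = activation above the run cutoff, the mean activation of all test compounds plus 3 SD, cut at about 40% in these data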;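 also: peak over basal fluorescence ratio in a 140 s read after ATP addition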
M1 PAM: human M1 muscarinic receptor positive allosteric modulators, primary screen, CHO-K1 cells, Fluo-8 calcium fluorescence, 1536-well; Muscarinic acetylcholine receptor M1 (Homo sapiens), P11229; CHO-K1 hM1, ACh EC20; 0% = ACh EC20, 100% = maximal ACh; activation, % at 3 µM; hit rate 0.088% among 360,000; AID 588819, 2011; in the data active = activation above about 19%, passing the limit was not always enough
M1 ag parental: counter-screen for M1 agonists: effect in parental CHO-K1 cells; Fluo-8 calcium fluorescence; scaled to maximal ATP response, vehicle zero; activation, % at 3 µM; hit rate 0.48% among 360,000; in the data active = activation above about 15%;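 also: untransfected CHO-K1 host cells lacking M1 receptor as counterscreen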
Each line names hits and unclear results; the compound was inactive in the other large screens.

O=C(CCC(=O)N1CCOc2ccc(Cl)cc21)N1CCN(c2ccccn2)CC1	none
COc1ccc(N2CCN(Cc3nc4c(c(=O)n(C)c(=O)n4C)n3CCc3ccccc3)CC2)cc1	CHO-K1 Ca antag 27
COC(C[C@@H](O)[C@@H](C)[C@@H](O)COCc1ccccc1)OC	none
CC(C)[C@H](NC(=O)[C@H](CCCN=C(N)N)NC(=O)NC(Cc1ccccc1)C(=O)O)C(=O)NC(C=O)CCCN=C(N)N (stereo partly specified)	CHO-K1 Ca antag 27
CSCC[C@H](NC(=O)N1CCn2c1nc1ccccc12)C(=O)NCC1CCCO1 (stereo partly specified)	none
Cc1c(C(=O)OC(C)C(=O)N(C)Cc2ccccc2)oc2ccccc12 (stereo unspecified)	none
CCc1ccc(NC(=O)c2cc(S(=O)(=O)N3CCCC3)ccc2F)cc1	none
Cc1oc2cc3oc(=O)cc(C)c3cc2c1C	none
Cc1ccc([N+](=O)[O-])cc1N=Cc1ccc(Br)s1	none
COc1ccc(C2=C3C(=O)OCC3Cc3ncn(Cc4ccccc4)c32)cc1 (stereo unspecified)	none
CCN(Cc1ccccc1)C(=O)c1nn(-c2ccc(OC)cc2)c(=O)c2c1c1ccccc1n2C	CHRM1 antagonist 23
COCCN(C(=O)COC(=O)CNC(=O)c1ccc(C)cc1)c1c(N)n(Cc2ccccc2)c(=O)[nH]c1=O	none
COC(=O)[C@]1(Cc2ccccc2)N[C@H](CN(C)C(=O)c2ccc(F)cc2)[C@@H]2C(=O)N(C)C(=O)[C@@H]21	M1 PAM 26.8
C[N+]1(C)CC[C@H](OC(=O)[C@@](O)(c2ccccc2)C2CCCC2)C1	CHRM1 antagonist 99.5
CC(C)[C@H](NC(=O)c1ccccc1)C(=O)OCC(=O)Nc1sccc1C(N)=O	none
CC(=O)Oc1ccc(C(=O)Cc2ccccn2)c(O)c1	CHO-K1 Ca antag 24
CC1CCc2c(sc3nc(C(C)(C)C)nc(N4CCN(C(=O)CCl)CC4)c23)C1 (stereo unspecified)	none
CCOC(=O)C1CCN(CCC(=O)Nc2cc(C)ccc2C)CC1	M1 ag parental 16.5
O=[N+]([O-])c1cccc(C(=NCc2ccccc2)NO)c1	none
O=C(CSc1cc(Cl)ccc1Cl)NCCN1C(=O)CSC1=O	none
O=[N+]([O-])c1ccccc1NC1CCN(Cc2ccccc2)CC1	CHRM1 antagonist 47
CC1CC(=O)Nc2ccccc2N1C(=O)CN1CCN(C=O)CC1 (stereo unspecified)	M1 ag parental 15
COc1ccc(C(=O)NNC(=S)NC(=O)c2cc(-c3ccccc3)nc3ccccc23)cc1	M1 ag parental 30
COc1ccc(NC(=O)CC2(CC(=O)N3CCOCC3)CCCC2)cc1Cl	CHRM1 antagonist 56
COC(=O)c1ccsc1NC(=O)CN1CCN(c2ccc(F)cc2)CC1	none
CCN(CC)CCNC(C(=O)Nc1cccc(C(C)=O)c1)c1ccccc1 (stereo unspecified)	CHRM1 antagonist 84
COc1ccc(NC(=S)N(CCCN2CCC(C)CC2)Cc2cccs2)cc1	none
CC1CC(C)CN(C(=O)c2ccc(Br)c(S(=O)(=O)N3CCOCC3)c2)C1 (stereo unspecified)	none
C[C@H](CO)N1C[C@H](C)[C@@H](CN(C)S(=O)(=O)c2ccccc2)Oc2c(NC(=O)NC3CCCCC3)cccc2C1=O	none
O=c1[nH]c(-c2ccccc2)nnc1-c1ccccc1	none
CCN1CCN(c2ncc(C(=O)Nc3c(F)cc(F)cc3Br)c3ccccc23)CC1	none
O=C(Cn1nc(C(=O)O)c2ccccc2c1=O)Nc1cc(S(=O)(=O)N2CCCCC2)ccc1Cl	none
CNC(=O)c1ccc(CN(C)C(=O)c2cccc(S(=O)(=O)N3CCc4ccccc4C3)c2)cc1	none
CC(C)(CC(=O)N1CCN(c2ccc(Cl)cc2)CC1)CC1=NS(=O)(=O)c2ccccc2N1	CHRM1 antagonist 30
CC1(C(=O)Nc2ccc3c(c2)OCO3)CCN1Cc1csc2ccccc12 (stereo unspecified)	CHO-K1 Ca PAM 40
COCOc1cccc(CN2CCC2(C)C(=O)Nc2ccc3c(c2)OCO3)c1 (stereo unspecified)	none
CC(C)CCNC(=O)Cn1c(=O)oc2cc(S(=O)(=O)N3CCc4ccccc43)ccc21	CHRM1 antagonist 31.3
CCN(C[C@H]1N[C@@](Cc2ccccc2)(C(=O)OC)[C@H]2C(=O)N(C)C(=O)[C@@H]12)C(=O)C1CCCCC1	CHO-K1 Ca antag 26.4
CCS(=O)(=O)c1ncc(Cl)c(C(=O)Nc2ccc(S(=O)(=O)N(C)c3ccccc3)cc2)n1	CHRM1 antagonist 88
COC(=O)[C@]12CCCCC=C1N(Cc1cccc3ccccc13)C(=O)[C@H](CC(=O)N1CCCC1)C2	none (no result: CHRM1 agonist, CHRM1 antagonist, M1 PAM)
COC(=O)c1ccc(CN2CCN(CC(C)C)C(CCO)C2)cc1 (stereo unspecified)	CHRM1 antagonist 35.4
CCc1nnc(NC(=O)C(CC)CC)s1	none
Cn1cc(C(=O)c2ccc(Cl)cc2)cc1-c1nc2ccccc2n1C	CHRM1 antagonist 24
CCOC(=O)c1ccccc1NC(=O)Cc1ccc(OC)c(S(=O)(=O)N2CCOCC2)c1	none
COc1ccc(C2/C=C\CN(C(=O)CC(C)(C)C)CC(=O)N2Cc2ccc(F)cc2)cc1 (stereo unspecified)	none
CS(=O)(=O)N1CCc2cc(S(=O)(=O)Nc3ccc4c(c3)OCCO4)ccc21	CHRM1 antagonist 33
COc1ccc(C[C@@H]2CN3C(=NC[C@@H]3C)N2CCNC(=O)c2ccc(C)c(Br)c2)cc1	CHRM1 antagonist 40.5
O=C(CN1CCOCC1)Nc1ccccc1F	M1 PAM 30
CC(C)(C#CC(O)(c1ccccc1)c1ccccc1)N1CCCC1	CHRM1 antagonist 99
COc1ccc(NC(=O)CCCNC(=O)c2ccc(Cl)cc2)cc1S(=O)(=O)N1CCOCC1	none
CC1Cc2ccccc2N1S(=O)(=O)c1cccc(C(=O)NCCCO)c1 (stereo unspecified)	none
COC(=O)[C@H](Cc1ccccc1)NC(=O)NCCC1=CCCCC1	CHRM1 antagonist 39
C[N+]1(CC(=O)OCCCc2ccccc2)CCCCC1	none
CCOC(=O)c1c(-c2ccccc2)csc1NC(=O)/C(C#N)=C/c1ccc(OC)c(OC)c1	none
CC(C)(C)OC(=O)NCCCCCNC(=O)c1nc[nH]c1C(=O)NCc1ccc(CNC(=O)OC(C)(C)C)cc1	CHRM1 antagonist 67.8, M1 ag parental 15.5
Cc1c(CCOC(=O)C2C3CC4CC(C3)CC2C4)sc[n+]1CC(=O)c1ccc(Br)cc1 (stereo unspecified)	CHRM1 antagonist 39.3
Cc1cc(NS(=O)(=O)c2ccc(NC(=O)c3cnc(Cl)c(Cl)c3)cc2)nc(C)n1	none
CCOc1ccc(-n2c(-c3ccc(OC)cc3)c[n+]3c2CCCCC3)cc1	none
Cc1cccc(OCCCn2c(=O)sc3ccccc32)c1	none
CN(Cc1ccccc1)C1CCN(Cc2ccccc2[N+](=O)[O-])CC1	CHRM1 antagonist 90
COc1ccc(C2C3=C(COC3=O)Oc3cc4c(cc32)OCO4)cc1OC (stereo unspecified)	M1 PAM 29
